# The whole screen tested about 320,000 compounds, of which about 1,200 (0.38%) were called active. What follows is part of a selection rich in actives, with near analogues and random picks from the rest. Values without a mark were called inactive.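 The calls were made as follows: active = inhibition above the screen-wide mean plus 3 SD, limit set per campaign (cut at about 26% in these data); inactive = the rest.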
# Target: Acyl-protein thioesterase 2 (Homo sapiens) (UniProt O95372)
# Experiment: LYPLA2 inhibitors, primary screen, counter-screen for PME1 inhibitor project, biochemical, fluorescence polarization, FP-Rh probe ABPP (AID 2177);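 also: 0% = LYPLA2 with DMSO and 100% = wells lacking LYPLA2 enzyme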
# Settings: recombinant LYPLA2, FP-Rh probe fluorescence polarization; at 5.9 µM; stronger effect = higher value
# Sequence of Acyl-protein thioesterase 2 (Homo sapiens) (O95372 whole entry, looked up): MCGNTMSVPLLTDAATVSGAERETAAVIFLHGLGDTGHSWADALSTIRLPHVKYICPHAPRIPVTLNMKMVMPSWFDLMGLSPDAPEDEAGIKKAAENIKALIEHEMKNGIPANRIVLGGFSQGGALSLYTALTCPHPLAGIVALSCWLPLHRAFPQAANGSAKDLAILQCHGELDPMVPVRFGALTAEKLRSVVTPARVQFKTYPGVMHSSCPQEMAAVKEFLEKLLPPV
row,Compound,inhibition
1,COc1ccc(CN(C)C(=O)Cc2ccsc2)c(OC)c1OC,4.71%
2,Cc1ccccc1N1CCN(CCCOc2ccc3c(C)cc(=O)oc3c2)CC1,15.9%
3,Cc1ccc(C(c2sc3nc(C)nn3c2O)N2CCN(c3ccc(F)cc3)CC2)cc1 (centres undefined),36.7% (active)
4,CCN(CC)c1ccc(C(=O)NNC(=O)CCc2nc3ccccc3c(=O)[nH]2)cc1,26.9% (active)
5,N#Cc1c(/N=C/N2CCCC2)oc(-c2ccccc2)c1-c1ccccc1,4.8%
6,O=[N+]([O-])c1ccc(F)cc1Oc1nc(-c2cccnc2)nc2ccccc12,-3.66%
7,COC(=O)c1cccc(-n2[nH]nnc2=S)c1,-1.32%
8,COc1ccc(N2CCN(C(=O)c3ccc4c(Cl)c5c(nc4c3)CCCC5)CC2)cc1,7.7%
9,CCC(=O)c1ccc(OCC(O)CN2CC(C)OC(C)C2)cc1 (centres undefined),2.23%
10,O=C(Nc1cccc2ccccc12)N1CCN(Cc2ccc3c(c2)OCO3)CC1,1.22%
11,CN(CCc1ccccn1)C(=O)c1ccc(OC2CCN(CCc3ccccc3)CC2)cc1,33.7% (active)
12,CCOc1ccc(C(=O)NC(=S)Nc2ccc(NC(=O)C(C)C)cc2)cc1[N+](=O)[O-],19.4%
13,Cc1cc(OCCCN2CCN(Cc3ccccc3)CC2)ccc1[N+](=O)[O-],34.3% (active)
14,O=C(COC(=O)c1ccccc1)Nc1ccccc1Sc1ccccc1,-10.2%
15,Cc1cc(C)c(C#N)c(SCc2ccccc2C(=O)O)n1,1.89%
16,O=C1C2CCCN2C(=O)N1CCCCN1CCN(c2cccc(C(F)(F)F)c2)CC1 (centres undefined),64.2% (active)
17,CCCCCC1CCC(c2nnc(SCC(C)=O)o2)CC1 (centres undefined),34.9% (active)
18,N#Cc1cc([N+](=O)[O-])ccc1Oc1cccc(/C=N/NC(=O)c2ccc(Cl)cc2)c1,36.9% (active)
19,Cc1cccc(OCC(O)CN2CCN(CCN3C(=O)c4cccc5cccc(c45)C3=O)CC2)c1C (centres undefined),31.6% (active)
20,CC(C)OCCCNC(=O)CN1C(=O)/C(=C/c2ccccc2F)Oc2ccccc21,-0.43%
21,Cc1ccc(N2CCN(C3=NC(=O)/C(=C\c4cccs4)S3)CC2)cc1,51.7% (active)
22,O=[N+]([O-])c1ccc(N2CCN(CC(O)COc3ccccc3)CC2)cc1 (centres undefined),29.5% (active)
23,COc1ccccc1N1CCC(N2CCN(CC(C)(C)C)C(CCO)C2)CC1 (centres undefined),-1.78%
24,Nc1[nH][nH]c(=O)c1N=Nc1ccc2c(c1)OCO2,28.4% (active)

row,Compound,inhibition
1,O=C(COc1ccc(S(=O)(=O)Nc2cccc(C(F)(F)F)c2)cc1)N1CCOCC1,2.78%
2,CCN(C(=O)C1CCCN(c2nc(-c3ccc(OC)cc3)no2)C1)c1ccc(OC)cc1 (centres undefined),1.52%
3,COC(=O)c1ccc(S(=O)(=O)N(CCO)Cc2ccccc2)n1C,7.11%
4,O=C(CSc1nnc(-c2ccc([N+](=O)[O-])cc2)o1)Nc1ccccn1,0.49%
5,COc1cccc(C(=O)Nc2nnc(S(=O)(=O)N3CCOCC3)s2)c1,-0.08%
6,COc1ccccc1NC(=O)CSc1nnc(CNC(=O)c2ccccc2F)o1,-2.81%
7,O=C(O)c1ccc(/C=N/NC(=S)NCc2ccccc2)cc1,-7.47%
8,CCNC(=S)N1CCN(C(=O)c2ccco2)CC1,2.65%
9,N#CCc1ccc(OC(=O)c2cccnc2)cc1,-0.53%
10,CCOc1[nH]n(-c2ccc(Cl)cc2)c(=O)c1C=Nc1ccc(O)cc1,3.53%
11,O=C(CC1SC(N2CCCC2)=NC1=O)Nc1ccc(C(=O)NCCc2ccc(F)cc2)cc1 (centres undefined),34.5% (active)
12,CC1=C(C(=O)OCC2CCCCC2)C(c2ccc(F)cc2)NC(=O)N1 (centres undefined),0.63%
13,O=C(c1ccco1)N1CCN(C(=S)Nc2cc(F)cc(F)c2)CC1,33.1% (active)
14,CCCCCCOc1ccc(OC(=O)c2cccnc2)cc1,49.8% (active)
15,COc1cccc(N(C(=O)c2ccn[nH]2)C2(C(=O)Nc3c(C)cccc3C)CCCCC2)c1,-1.38%
16,CCOc1ncccc1C(=O)N(CC)CC(=O)Nc1ccc(NC(C)=O)cc1,-2.58%
17,CC(=O)N1c2ccc(S(=O)(=O)N3CCC(C(=O)NC4CCCC(C)C4C)CC3)cc2CC1C (centres undefined),-4.4%
18,CCC(Cc1ccccc1)NS(=O)(=O)c1ccc2c(c1)NC(=O)CS2 (centres undefined),1.66%
19,O=C(Nc1ccncc1)c1ccccc1[N+](=O)[O-],2.96%
20,O=C(c1cc(-c2ccc(F)cc2)on1)N1CCN(c2ccc(F)cc2)CC1,8.86%
21,Cn1c(=O)cc(OCCCC(=O)N2CCN(Cc3ccc4c(c3)OCO4)CC2)c2ccccc21,9.58%
22,Cc1ccccc1NC(=O)CSC1=NCCN1,0.07%
23,O=C(c1cccs1)C1C(c2ccc(Br)cc2)NC(=S)NC1(O)C(F)(F)F (centres undefined),-1.56%
24,O=c1[nH]c2cccnc2n1-c1ccc([N+](=O)[O-])cc1,0.99%

row,Compound,inhibition
1,Cc1nn(Cc2ccccc2)c(C)c1CNC(=O)c1ccc(F)c(S(=O)(=O)N2CCOCC2)c1,29.7% (active)
2,Cn1nc(C(F)(F)F)c(C(=O)Nc2cccc(C(F)(F)F)c2)c1SCc1ccc(Cl)cc1,-39.3%
3,CCN1C(=O)[C@H]2[C@@H](c3ccc(-c4ccc(OC)cc4)cc3)N[C@@](Cc3ccccc3)(C(=O)OC)[C@H]2C1=O,6.99%
4,CCOC(=O)c1cc(NC(=O)SCC(=O)O)c(C)nc1C,4.19%
5,COc1ccc(-c2cc(C(=O)N3CCN(c4ccc(F)cc4)CC3)no2)cc1,8.33%
6,COc1ccccc1N1CC(C(=O)NCCN2C(=O)S/C(=C\c3cccnc3)C2=O)CC1=O (centres undefined),1.85%
7,CCN(CC(=O)Nc1ccccc1OC)C(=O)CC1CC2CCC1C2 (centres undefined),4.24%
8,CCOC(=O)CSc1nnc(-c2ccc([N+](=O)[O-])cc2)o1,-0.42%
9,CCOc1ccccc1N1CCN(C(=O)c2ccc3[nH]c(C)c(C)c3c2)CC1,-3.51%
10,Cn1nc(C(F)(F)F)c2cc(NC(=O)OCC(C)(C)C)sc21,-2.17%
11,CC(OC(=O)CCC(=O)c1ccccc1)C(=O)Nc1ccc(F)cc1 (centres undefined),-5.12%
12,CCOC(=O)CSc1nc2ccc(C)cc2n2cnnc12,-0.15%
13,CCC(NC(=O)C1CCCC1)c1ccc(C)cc1 (centres undefined),0.26%
14,O=C1C=C(c2cccc(Cl)c2)C[C@@H](c2ccc(F)cc2)C1,0.27%
15,CCC(=O)c1ccc(OCC(O)CN2CCN(c3cccc(C(F)(F)F)c3)CC2)cc1 (centres undefined),64.8% (active)
16,CCN(CC)c1ccc(C(=O)Nn2c(C)nc3ccccc3c2=O)cc1,4.7%
17,COc1c(C)c2c(c(O)c1C/C=C(\C)CCC(=O)O)C(=O)OC2,1.01%
18,Cc1ccc(/C=N/NC(=O)COc2ccccc2-c2ccccc2)cc1,2.18%
19,Cc1cc(SCC(=O)NCCN2C(=O)CSC2=O)nc2ccccc12,-4.03%
20,Cc1ccccc1C(=O)N1CCN(c2ccc(NC(=O)c3cccs3)cc2)CC1,2.59%
21,O=C1/C(=C\c2ccccc2Cl)SC(=S)N1CCC(=O)N1CCCc2ccccc21,-1.32%
22,Cc1ccc(C(=O)Cn2cc([N+](=O)[O-])nc2C)cc1,14.3%
23,CC(=O)NC12CC3CC(C1)CC(C(=O)N1CCN(C(=O)c4ccco4)CC1)(C3)C2,6.61%
24,O=C(CN1CCN(C(=O)c2ccco2)CC1)Nc1ccc2c(c1)OCO2,-2.14%

row,Compound,inhibition
1,O=C(Nc1ccc(N2CCN(C(=O)c3cccs3)CC2)cc1)c1cccnc1Cl,35.9% (active)
2,O=C(COc1ccccc1)Nc1ccc(N2CCN(C(=O)c3cccs3)CC2)cc1,7.89%
3,CCCCC[C@H]1CN(C2CCCCC2)C(=O)[C@@H]1CC(=O)NCc1ccc(OC)cc1,-3.9%
4,O=[N+]([O-])c1ccc(Oc2ccc(F)cc2Br)c2ccncc12,41.4% (active)
5,COc1ccc(N2CCN(C(=O)c3ccc(N4CCCCS4(=O)=O)cc3)CC2)cc1,63% (active)
6,COc1ccc(NC(=O)CN2C(=O)COc3ccc(S(=O)(=O)N4CCOCC4)cc32)cc1,7%
7,Oc1ccc(N=Cc2sc3ccccc3c2Cl)cc1,7.6%
8,CCCC(=O)N(CCc1ccccc1)Cc1nc2ccccc2c(=O)[nH]1,-5.43%
9,CCc1ccc(NC(=O)c2ccc(Cn3cc([N+](=O)[O-])cn3)cc2)cc1,32% (active)
10,CN1CCN(c2ccc(S(=O)(=O)N3CCOCC3)cc2NC(=O)CCc2ccccc2)CC1,6.09%
11,Cc1c(CC(=O)NCC(=O)NCC(=O)O)c(=O)oc2cc3oc4c(c3cc12)CCCC4,4.77%
12,O=C(CN1C(=O)CSc2ncccc21)N1CCOCC1,-0.09%
13,CC/C(Cc1ccccc1)=N/NC(=O)CCn1nnc2ccccc21,9.11%
14,Cc1ncc([N+](=O)[O-])n1CCOC(=O)c1ccc(Br)cc1,4.52%
15,CC(C)CNC(=O)C(=O)NCC(c1ccc2c(c1)OCO2)N1CCOCC1 (centres undefined),6.19%
16,C[C@H](OC(=O)n1ccnc1)[C@@H]1O[C@@]2(C)CCC[C@@H]1O2,3.91%
17,O=C(NCCSCc1ccccc1)c1ccc(Cl)c(S(=O)(=O)N2CCOCC2)c1,1.96%
18,COc1ccc(NC(=O)c2ccccc2[N+](=O)[O-])cc1OC,-0.83%
19,CCOC(=O)c1cc(=O)c2ccc(OCc3ccccc3)cc2o1,-1.62%
20,COc1ccc(C2=NOC3(CC(=O)N(c4ccc(Cl)cc4)C3=O)C2)c(OC)c1 (centres undefined),7.09%
21,COc1ccc(NC(=O)CC2SC(N3CCCCC3)=NC2=O)cc1OC (centres undefined),-2.51%
22,O=C(c1ccc(OC2CCN(Cc3ccccn3)CC2)cc1)N1CCCCCC1,3.95%

# — PubChem BioAssay AID2177 (The Scripps Research Institute Molecular Screening Center, 2009)
